Shown are actives, neighbours in structure and some others; about 3.6% of the full set was active somewhere.
A549 tox = Nrf2 qHTS screen for inhibitors: counterscreen for cytotoxicity. A549 ARE-Fluc cells, CellTiter-Fluor viability, 18-24 h. Potency, µM (top dose mostly 46 µM), actives largely listed as inhibitors. 390,000 tested, 0.16% active. AID 504648, 2011
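A549 ARE-Fluc cells in 5% FBS OPTI-MEM, 5000 cells/well, rested 2 h then exposed to compounds in concentration-response for 18-24 h at 37 °C. Viability by CellTiter-Fluor fluorescence (Ex 405/Em 525) after 30 min; luciferase luminescence (BugLite, 15 min, RT) read afterwards.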
Nrf2 activator = qHTS of Nrf2 Activators | AREc32 ARE-luciferase reporter (MCF7-derived line), luminescence, 24 h | 410,000 tested, 0.31% active | Potency, µM (highest dose often 46.1 µM), actives largely listed as activators; further: nearly all actives have a fitted effect of over 65% in size
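Quantitative high-throughput format: AREc32 reporter cells, 1000 per well, received compound by pin transfer and were incubated 24 hr at 37 deg C, 5% CO2, before Steady-Glo luminescence detection.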
Nrf2 block = Nrf2 qHTS screen for inhibitors; A549 ARE-Fluc reporter, luciferase luminescence, 18-24 h; Potency, µM (series often up to 46 µM), usual class: inhibitors; 360,000 tested, 2.1% active; AID 504444, 2011; further: nearly all actives have a fitted effect of over 60% in size
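Two sequential reads on A549 ARE_Fluc cells exposed to compound for 18-24 h: a CellTiter-Fluor fluorescence read for viability, then a luciferase luminescence read for Nrf2/ARE activity.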
TGFb SMAD3 inh = qHTS for Inhibitors of TGF-b; HepG2 CAGA-GFP TGF-b/SMAD3 reporter, GFP fluorescence, 18 h; TGF-beta stimulated, 500 pg/mL final; Potency, µM (highest dose often 46.1 µM), usual class: inhibitors; 410,000 tested, 1.2% active; further: nearly all actives have a fitted effect of over 65% in size
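Inhibition of TGF-beta-driven CAGA-GFP reporter expression in HEPG2 cells is measured by cellular GFP fluorescence after 18 h stimulation with 500 pg/mL recombinant TGF-beta in 1% FBS medium at 37 degrees C.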
HepG2 tox = qHTS for Inhibitors of TGF-b: Cytotox Counterscreen | HepG2 CAGA-GFP viability, ATP luminescence, 18 h | Potency, µM (titrated, usually from 46.1 µM), usual class: cytotoxic | 410,000 tested, 0.76% active | AID 588856, 2011
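HepG2 CAGA-GFP cells (1000/well, DMEM with 1% FBS) received compound, then TGF-beta at 500 pg/mL final, and were incubated 18 hours at 37 degrees C. Viability was read by CellTiter-Glo luminescence. Media-only wells were set as complete cell-killing and DMSO as no toxicity.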
Numbers stand for hits; i = inactive; ? = inconclusive; nt = no result given; [ ] = another dose, or the depositor's remark. The call rests on the fitted dose curve; in most records, active means well fitted curve in the direction sought with a large enough effect; inconclusive means small, poorly fitted or top-dose-only effect, or another doubt; inactive means no such curve, though single readings can be large; an effect the other way counts as inactive or inconclusive.

SMILES | A549 tox | Nrf2 activator | Nrf2 block | TGFb SMAD3 inh | HepG2 tox
CC(=O)NC(c1ccc(C)cc1)c1cc(Cl)c2cccnc2c1O (stereo unspecified) | i | i | i | ? | i
CCc1c2c(nc3ccc4c(c13)OCCO4)-c1nc3ccccc3c(=O)n1C2 | i | nt | 0.26µM | i | i
CCOc1ccc(NC(=O)CN(C)C(=O)C2CC2C)cc1OCC (stereo unspecified) | i | i | i | i | i
Cc1ccc(/C=C/C(=O)OCC(=O)NC(C)c2ccccc2)o1 (stereo unspecified) | i | i | i | i | i
Cc1c2ccncc2cc2c1[nH]c1ccccc12 | ? | i | i | ? | i
COc1cccc(NC(=O)CCCNC(=O)Cn2cnc3sc(C)c(C)c3c2=O)c1 | i | i | i | i | i
COc1ccccc1C(=O)NCCC(=O)N(C)CC(=O)Nc1ccc(Cl)cc1 | i | i | i | i | i
CCOC(=O)Cn1c(COc2ccccc2OC)[n+](C)c2ccccc21 | i | i | i | i | i
CN(CC(=O)Nc1ccc(F)cc1)C(=O)c1cccc(S(=O)(=O)N2CCN(c3ccc(F)cc3)CC2)c1 | i | i | 21µM | i | i
O=C1c2cccc3c([N+](=O)[O-])ccc(c23)C(=O)N1c1ccccn1 | i | i | ? | i | i
CN(C)CCNC(=O)c1cccc2ccc(-c3ccc(-c4ccccc4)cc3)nc12 | ? | 4.47µM | i | i | i
O=C(CCS(=O)(=O)c1ccc(Br)s1)Nc1cc(C(F)(F)F)cc(C(F)(F)F)c1 | ? | i | 23µM | ? | 16µM
O=C(/C=C/c1ccco1)OCc1nnc(-c2ccc(Cl)cc2)o1 | i | 14µM | ? | i | i
COc1ccc(N(/N=C2\Sc3ccccc3C2=O)C(C)=O)cc1 | i | i | i | i | i
CCCCN1C(=O)c2[nH]nc(-c3ccccc3O)c2C1c1ccc(OCc2ccccc2)cc1 (stereo unspecified) | ? | i | 15µM | 3.5µM | i
CC(C)CC(N)c1cn([C@@H](CCC(=O)O)C(=O)N2CCNCC2)nn1 (stereo partly specified) | i | i | i | i | i
Cc1ccc(Cl)cc1-n1ncc2c(NC3CCCCCC3)ncnc21 | ? | i | nt | 11µM | i
N#Cc1c(N)nc(N)nc1Nc1ccc(Br)cc1 | i | 13µM | ? | i | i
COc1ccc(NC(=O)Cn2ccc(C(F)(F)F)n2)cc1S(=O)(=O)N1CCOCC1 | i | i | i | i | i
Cc1ccccc1OCCCCn1cnc2ccccc21 | i | i | 6.5µM | i | i
COc1ccc2nc(N3C(=O)C(O)=C(C(=O)c4ccco4)C3c3ccc(C)o3)sc2c1 (stereo unspecified) | ? | i | ? | i | i
CCc1ccc([C@@H]2CC=C(C(=O)O)[C@H](c3ccc(C(C)(C)C)cc3)N2S(=O)(=O)c2ccc(C)cc2)cc1 | ? | i | 21µM | ? | i
COc1cc2c3nnc(-c4ccccc4)c-3cn(Cc3ccc(F)cc3)c2cc1OC | i | i | i | i | 22µM
Cc1ccc2c(c1)Oc1ccc(NC(=O)CCl)cc1C(=O)N2 | i | ? | i | 14µM | 8.9µM
Cc1ccccc1Nc1ncnc2c1cnn2-c1ccccc1 | i | i | i | i | i
SMILES | A549 tox | Nrf2 activator | Nrf2 block | TGFb SMAD3 inh | HepG2 tox
Cc1cc(Nc2ccc(Cl)cc2)nc(NCc2ccccc2)n1 | ? | i[9.22 µM] | 16.4µM | ? | 11.2µM
CCn1c2ccccc2c2c3ncc4cccn4c3ccc21 | i | 12.6µM | ? | i | i
CN(C)CCNC(=O)c1cccc2nc3cccc(F)c3nc12 | 10.3µM | i | 4.61µM | ? | i
COc1ccccc1C(=O)NCCC(=O)NCCC12CC3CC(CC(C3)C1)C2 | i | i | i | i | i
COc1ccc2nc3sc(C(=O)NCCc4ccc(Cl)cc4)cc3cc2c1 | i | i | i | i | i
COc1ccc(C(CCN2CCOCC2)c2c(OC)cc(OC)c3c(-c4ccccc4)cc(=O)oc23)cc1 (stereo unspecified) | i | i | i | ? | i
O=C(Oc1ccccc1)N1CCN(C(=O)c2ccco2)CC1 | i | i | i | i | i
O=S(=O)(c1ccc2nc(-c3ccccc3)[nH]c2c1)N1CCN(c2cccc(Cl)c2)CC1 | i | i | ? | i | i
COc1ccc(Cl)cc1NC(=O)c1cc(C)no1 | i | 8.9µM | i | i | i
COc1ccc(CCNC(c2ccc(F)cc2)c2nnc(-c3ccccc3Cl)o2)cc1OC (stereo unspecified) | i | i | ? | 18µM | i
CCCN1CCN(C(=O)Cn2nc(CC)n3c(cc4sccc43)c2=O)CC1 | i | i | i | i | i
CCN(CC)c1ccc(/C=C/c2c(C)cnc3ccccc23)cc1 | nt | nt | nt | ? | i
O=[N+]([O-])c1ccc(C=C2c3ccccc3-c3ccccc32)cc1 | nt | nt | nt | ? | i
CN1CCN(C(=O)CSc2ccc(C(F)(F)F)cc2[N+](=O)[O-])CC1 | i | i | i | i | i
CC(=O)c1cccc(OCC(O)CNCCc2ccc(Cl)cc2)c1 (stereo unspecified) | i | i | i | i | i
O=C(O)c1ccc(NC(=O)c2ccc(Br)c(S(=O)(=O)N3CCCC3)c2)cc1 | i | i | i | i | i
COc1ccc(NS(=O)(=O)c2ccc(C)c(C(=O)NC3CCN(Cc4ccccc4)CC3)c2)cc1 | i | i | 13µM | i | i
O=C(CSc1nc2ccccc2c(=O)[nH]1)Nc1ccc([N+](=O)[O-])cc1 | i | i | 16.4µM | i | i
c1ccc(-c2nc3cc4ccccc4cc3[nH]2)nc1 | ? | i | ? | i | 8.9µM
O=C(N/N=C/c1cccnc1)c1ccc([N+](=O)[O-])cc1 | i | i | i | i | i
CCOC(=O)C(=O)N1CCC(Cc2ccccc2)CC1 | i | i | i | i | i
Cc1ccc(NC(=O)c2ccc(Cl)c(S(=O)(=O)N3CCCCCC3)c2)nc1 | ? | i | 23µM | i | i
Cc1ccccc1-n1nc(-c2ccc(N)cc2)cc1N | i | i | nt | i | i
O=C(O)Cc1ccc(NC(=O)COc2ccc3ccccc3c2)cc1 | i | i | i | i | i
